High-throughput results: PubChem BioAssay, National Center for Advancing Translational Sciences (NCATS)
In the library only some 3.1% were active in any assay of this set; here they are far more common.
VDR inh: vitamin D3 receptor (human) inhibition; P11473; VDR-SRC2-3 peptide fluorescence polarization, 2 h; Potency, µM, without a hit: max response, negative = inhibition, usual class: inhibitors; 400,000 tested, 0.93% active; further: potency means the concentration at half of the fitted maximal effect; on the % scale 0 is the no-effect control and ±100 the full control effect
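FP read-out; VDR + SRC2-3 coactivator peptide; 23 nl compound by pintool; 2 h RT incubation; reagents held at 4 deg C, protected from light.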
TSHR antag: blocks TSH signaling through the human TSH receptor; P16473; TSHR-expressing cells, TSH-stimulated cAMP HTRF, 2 h; stronger effect = lower value; activity change, negative = inhibition, % at 11.5 µM; 330,000 tested, 0.2% active;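 active means activity change below a set negative limit, meaning inhibition stronger than a set level, cut at about -70% in these data; inconclusive means activity change between two set negative limits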; further: on the % scale 0 is the no-effect control and ±100 the full control effect
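Cell-based HTRF cAMP assay; TSHR cells + compound, TSH EC80 (4nM final), 2 h, 37 deg C. Lysis with anti-cAMP cryptate and cAMP-d2, 30 min RT, read 665/620 nm.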
Vif-APOBEC3G blk: blocks the Vif interaction with human APOBEC3G | AID 602310 | HeLa A3G-eYFP + Vif (tagged APOBEC3G with the HIV-1 protein that degrades it), YFP fluorescence, overnight | Potency, µM (titrated, usually from 46.1 µM), without a hit: at the highest dose activity, negative = active, most hits filed as inhibitors | 410,000 tested, 0.076% active | Q9HC16; further: potency means the concentration at half of the fitted maximal effect; on the % scale 0 is the no-effect control and ±100 the full control effect; nearly all actives have a fitted effect of over 60% in size
Target sequence (Q9HC16 whole entry, looked up): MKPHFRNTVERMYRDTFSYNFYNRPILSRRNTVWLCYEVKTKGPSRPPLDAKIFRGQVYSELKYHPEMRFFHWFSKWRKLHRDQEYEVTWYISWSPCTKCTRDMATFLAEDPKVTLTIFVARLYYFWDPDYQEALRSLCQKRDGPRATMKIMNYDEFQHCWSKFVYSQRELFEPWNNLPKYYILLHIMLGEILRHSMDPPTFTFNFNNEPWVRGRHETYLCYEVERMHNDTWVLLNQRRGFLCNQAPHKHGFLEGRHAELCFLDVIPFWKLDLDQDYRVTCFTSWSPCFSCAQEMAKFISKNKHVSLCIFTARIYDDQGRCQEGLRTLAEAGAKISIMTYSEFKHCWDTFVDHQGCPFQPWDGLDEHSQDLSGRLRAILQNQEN
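Read-out is eYFP fluorescence (Ex 488/Em 500-530) from Vif-expressing HeLa A3G-eYFP cells; more signal means A3G escaped Vif-mediated degradation. Cells plated overnight, compound pinned in, incubated overnight at 37 deg C.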
PLK1 PBD block: inhibitors of human PLK1 polo-box domain binding. P53350. Plk1 PBD binding of FITC phosphopeptide, fluorescence polarization. Potency, µM, inactives show max response, negative = inhibition, usual class: inhibitors. 360,000 tested, 2.8% active. AID 720504; further: potency means the concentration at half of the fitted maximal effect; series mostly up to about 57 µM; on the % scale 0 is the no-effect control and ±100 the full control effect; nearly all actives have a fitted effect of over 65% in size
Vif-APOBEC3F blk: blocks the Vif interaction with APOBEC3F; HeLa A3F-eYFP + Vif (tagged APOBEC3F with the HIV-1 protein that degrades it), YFP fluorescence increase; Potency, µM (doses to about 46.1 µM), inactives show at the top dose activity, negative = active; 390,000 tested, 0.2% active; further: potency means the concentration at half of the fitted maximal effect; % of control where 0% means no effect; nearly all actives have a fitted effect of over 65% in size
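HeLa cells stably expressing A3F-eYFP plus Vif, plated and incubated overnight at 37 deg C, then exposed to compounds overnight at 37 deg C. Blocked degradation read as raised yellow fluorescence (Ex 488/Em 500-530).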
Numbers without * were called inactive; u = inconclusive; x = not tested or not shown. Unless noted, the call rests on the fitted dose curve; in most records, active means well fitted curve in the direction sought with a large enough effect; inconclusive means small, poorly fitted or top-dose-only effect, or another doubt; inactive means no such curve, though single readings can be large; an effect the other way counts as inactive or inconclusive.

SMILES	VDR inh	TSHR antag	Vif-APOBEC3G blk	PLK1 PBD block	Vif-APOBEC3F blk
C[C@@H]1CCCCO[C@@H](CN(C)CC2CCCCC2)[C@@H](C)CN([C@H](C)CO)C(=O)c2cc(NS(=O)(=O)c3ccc(Cl)cc3)ccc2O1	x	x	-6.7%	-16.5%	-2.5%
O=C(Nc1ccc(Br)cc1)c1cc([N+](=O)[O-])cc([N+](=O)[O-])c1	-6.5%	2.0	4.2%	u	3.2%
c1ccc(CCNc2nnnn2-c2ccccc2)cc1	1.0%	19.6	0.5%	-8.9%	0.1%
Cc1cccc(C(=O)NC(=S)NNC(=O)COc2ccc(Cl)cc2)c1	3.5%	-3.2	-1.9%	26.7µM*	1.5%
O=c1oc2ccccc2c(Cl)c1CN1CCCCC1	3.6%	8.6	-19.8%	11.9µM*	-7.8%
O=C(O)COc1ccccc1C1C2C(=O)N(c3ccc(F)cc3)C(=O)C2ON1c1ccccc1 (stereo not given)	2.4%	0.4	0.2%	26.7µM*	2.5%
CC(=O)N1c2ccccc2C(=O)C1N1CCN(c2cc(Cl)ccc2C)CC1 (stereo not given)	16.9%	x	0.3%	x	-2.1%
CCn1c2ccccc2c2cc(NC(=O)c3ccc(Br)o3)ccc21	50.1µM*	7.2	u	u	-13.4%
COc1cc(CNc2cccc3[nH]c(C(F)(F)F)nc23)cc(OC)c1	u	-2.5	-16.9%	26.7µM*	-10.2%
COC(=O)[C@H](Cc1ccccc1)NC(=O)O[C@@H]1Cc2cc(OC)ccc2O[C@H]1c1cccc(OC)c1	-1.2%	x	x	x	x
COc1cc(OC)cc(-c2nc(-c3ccccc3OC)no2)c1	-21.6%	27.1	-0.2%	26.7µM*	-6.3%
COc1cc(/C=C2\CCc3c2nc2ccccc2c3C(=O)O)cc(OC)c1OC	-26.5%	-4.8	0.8%	16.8µM*	3.0%
COC(=O)CCC/C=C1/SCC(NC(=O)c2ccccc2)C1=O (stereo not given)	89.1µM*	12.6	-6.6%	u	-8.8%
COc1cccc(CNC(=O)c2ccc3nc(-c4ccccc4)c(-c4ccccc4)nc3c2)c1OC	19.3%	x	-4.1%	x	5.1%
NC(=O)[C@H]1CCCN1C(=O)[C@H](Cc1cnc[nH]1)NC(=O)[C@@H]1CCC(=O)N1	-15.9%	x	x	x	x
CN(Cc1ccccc1)C(=O)[C@H](Cc1ccc2ccccc2c1)NC(=O)[C@@H]1CCCN1C(=O)Nc1ccccc1[N+](=O)[O-]	10.4%	x	x	x	x
Cc1ccc(/C=N/n2c(C)cc(C)c(C#N)c2=O)cc1	6.5%	1.1	-2.4%	-0.5%	-13.8%
O=C(c1nn2c(C(F)(F)F)cc(-c3ccc(F)cc3)nc2c1Cl)N1CCOCC1	-3.8%	x	0.9%	26.7µM*	-0.4%
Cc1cc(C)n(CC(=O)Nc2ccccc2)n1	0.2%	8.0	3.2%	21.2µM*	1.2%
CSc1nnc(SCC(=O)N(C)c2c(N)n(Cc3ccccc3)c(=O)[nH]c2=O)s1	-19.6%	3.2	0.7%	-8.5%	10.0%
Cc1ccc(CS(=O)(=O)c2ncc(Cl)c(C(=O)Nc3ccc(OC(F)F)cc3)n2)cc1	u	u	-8.8%	21.2µM*	10.1%
O=C(O)c1cc(O)ccc1O	2.6%	x	2.9%	-4.8%	1.3%
OC(Cc1ccc2ccccc2n1)c1ccccc1 (stereo not given)	x	x	-1.9%	x	x
Cc1noc(C)c1C(=O)OCC(=O)Nc1ccc(C(N)=O)cc1	-14.8%	-2.3	1.9%	-4.3%	6.3%
COc1ccccc1OCC(=O)NCC1CCCN(C(=O)c2ccccc2SC)C1 (stereo not given)	u	-3.2	2.8%	3.36µM*	2.8%
SMILES	VDR inh	TSHR antag	Vif-APOBEC3G blk	PLK1 PBD block	Vif-APOBEC3F blk
Cc1ccc2c(c1)ncc[n+]2CC(=O)c1ccc(Cl)cc1Cl	x	x	-8.1%	x	x
COc1ccc(-c2nc(CSCC(=O)N3CCN(c4ccccc4)CC3)c(C)o2)cc1	2.4%	x	2.1%	x	1.5%
O=C1C2C3C=CC(C3)C2C(=O)N1CNc1ccc(O)cc1 (stereo not given)	x	-9.9	x	x	x
CC1CCC(C(C)C)C(OC(=O)COC(=O)c2ccc(N)cc2)C1 (stereo not given)	-2.9%	-23.6	2.6%	-8.6%	-9.5%
Cc1ccc(CNC(=O)C2=CCN(S(=O)(=O)c3ccc(C)cc3)CC2)cc1	x	2.3	x	x	x
CC(C)(C)NC(=O)COC(=O)CNC(=O)C1CCCCC1	-8.2%	x	-1.5%	x	x
O=C1CN(c2nc(-c3cccs3)nc3sc4c(c23)CCCC4)CCN1	16.1%	-17.5	-14.8%	26.7µM*	4.6%
CCOc1cccc(C(=O)NC(=S)Nc2ccc(Cl)cc2C(=O)O)c1	u	-6.2	-0.9%	5.32µM*	15.4%
CN(C)S(=O)(=O)c1ccc(C(=O)Oc2cc(=O)[nH]c3ccccc23)cc1	-12.8%	-9.5	-0.9%	8.44µM*	-5.9%
COc1ccc(CC(=O)Nc2cccc(-c3nnc(-c4cccc(C)c4)o3)c2)cc1OC	0.9%	-92.4*	4.5%	-2.0%	5.2%
Cc1ccccc1CS(=O)(=O)c1cn(CC(=O)N2CCOCC2)c2ccccc12	-21.7%	8.2	0.7%	-5.9%	-2.1%
Cc1cc(N)ccc1-n1c(C)ccc1C	u	-3.2	-2.3%	-4.8%	-3.4%
O=C(CN1CCOCC1)Nc1ccc2c(c1)CCC2	u	-0.1	-0.6%	26.7µM*	3.2%
Cc1cc(O)c2c(c1)C(=O)[C@@]13Oc4c5c(c(O)c6c(O)cc(C)cc46)C(=O)C[C@H](O)[C@H]5[C@@H]1[C@@H](O)CC(=O)C3=C2O	-4.8%	x	-0.9%	3.36µM*	-3.4%
O=C(Nc1ccc(F)cc1)c1cccc(N2CCCS2(=O)=O)c1	-0.2%	x	5.5%	x	1.5%
Cc1c(N(C)S(=O)(=O)c2cccc(C(=O)NC(C)C)c2)c(=O)n(-c2ccccc2)n1C	79.4µM*	-2.0	-0.4%	29.9µM*	17.3%
COc1cccc(NC(=O)/C(C#N)=C/c2c(C)n(Cc3ccccc3)c3ccccc23)c1	-3.6%	x	u	x	-21.3%
CC1CC=CC2C1C(=O)N(Cc1ccccc1)C2c1ccc(/C=C/c2ccccc2)cc1F (stereo not given)	-9.9%	x	1.3%	x	x
Cn1cccc1Cc1nnc(SCC(=O)NCC2CCCO2)n1C (stereo not given)	-12.0%	-0.5	5.3%	23.8µM*	-10.0%
COC(=O)c1ccccc1NC(=O)C(C)Oc1ccccc1 (stereo not given)	u	-10.7	-1.3%	2.99µM*	7.1%
C[N+]1(C)[C@@H]2CC(OC(=O)C(O)(c3cccs3)c3cccs3)C[C@H]1[C@@H]1O[C@@H]12 (stereo not given in full)	10.0%	x	x	x	x
CC(C)(C)c1ccc(/C=C2\Oc3cc(O)ccc3C2=O)cc1	10.3%	-14.4	0.0%	7.0%	-6.0%
CC(=O)OCC1=C(C(=O)O)N2C(=O)C(NC(=O)CCn3nc(C(F)(F)F)c(Br)c3C3CC3)C2SC1 (stereo not given)	39.8µM*	0.4	2.1%	u	-3.5%
Cc1nnc(SCC2=C(C(=O)O)N3C(=O)C(NC(=O)COc4ccc(F)cc4)C3SC2)s1 (stereo not given)	79.4µM*	2.7	2.5%	u	0.0%
CCC1CCc2c(sc(NC(=O)c3ccco3)c2C(N)=O)C1 (stereo not given)	3.2%	-15.6	-5.6%	-21.1%	x
CCNC(=S)N(CCc1c(C)[nH]c2ccc(C)cc12)Cc1cccnc1	-5.6%	-3.9	-4.1%	-7.3%	9.3%
COc1cc(/C=C2\CCCc3c2nc2ccccc2c3C(=O)O)cc(Br)c1O	-1.2%	-3.1	0.7%	-5.7%	3.2%
Cc1ccccc1C(=O)Nc1cccc(NC(=O)c2ccc(C(C)(C)C)cc2)c1	50.1µM*	x	-1.1%	x	-0.2%
Cc1ccc(NC(=S)Nc2ccc3cn[nH]c3c2)cc1C	8.7%	-1.7	3.8%	-6.3%	1.3%
